# Source: PubChem BioAssay (NCATS)
# Values joined by “and” are separate entries in the source; they are usually repeats but may differ in a detail not shown here. Equal values may be shown once. Records with an inconclusive call do not appear. Active and inactive are the calls of the source. Unless noted, calls come from the whole dose curve; as a rule, active = well fitted curve in the direction sought with a large enough effect; inconclusive = small, poorly fitted or top-dose-only effect, or another doubt; inactive = no such curve, though single readings can be large; an effect the other way counts as inactive or inconclusive.
# Tested on: not listed separately
# Assay: Cell Viability - LYMP1-002 - Assay at 24 hr (AID 993); note: % is set by controls: 0 for no effect and ±100 for the full control effect
# Conditions: LYMP1-002 lymphoblastoid cells viability; series mostly up to 92.2 µM
# Outline: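 Acute toxicity is measured as concentration-dependent loss of cellular ATP in a human lymphoblastoid line (Coriell LYMP1-002) after 24 h treatment in complete medium. ATP is quantified by luciferase luminescence and AC50 derived by Hill modelling.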
row,Structure (SMILES),outcome
1,O=c1[nH]cnc2[nH]ncc12,inactive
2,NC(N)=NC(=O)c1nc(Cl)c(N)nc1N,inactive
3,CCCC(CCC)C(=O)O,inactive
4,CC(=O)Oc1ccccc1C(=O)O,inactive
5,NC(=O)c1cnccn1,inactive

# Tested on: not listed separately
# Assay: Cell Viability - LYMP1-002 - Assay at 40 hr (AID 994);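 note: 0% = DMSO only and full inhibition = 92 µM tetraoctylammonium bromide; nearly all actives have a fitted effect of over 60% in size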
# Conditions: LYMP1-002 lymphoblastoid cell viability; series mostly up to 92.2 µM
# Outline: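 Cells are plated at 2500 per well and rested 5 hr at 37 C. Compounds are added and incubated 40 hr at 37 C. CellTiter-Glo reagent is added for 30 min at room temperature before luminescence is read.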
row,Structure (SMILES),outcome
1,O=c1[nH]cnc2[nH]ncc12,inactive
2,NC(N)=NC(=O)c1nc(Cl)c(N)nc1N,inactive
3,CCCC(CCC)C(=O)O,inactive
4,CC(=O)Oc1ccccc1C(=O)O,inactive
5,NC(=O)c1cnccn1,inactive

# Target: alpha-glucosidase (Oryza sativa, rice) (UniProt Q653V4)
# Assay: Counterscreen for Glucocerebrosidase Inhibitors: qHTS Assay for Rice alpha-Glucosidase at pH 5.0 (AID 997);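 note: 0% = full activity with enzyme and -100% = basal without enzyme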
# Conditions: rice alpha-glucosidase enzyme activity; series mostly up to 76.9 µM
# Outline: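 Endpoint fluorogenic assay at pH 5.0: compounds (0.7 nM to 77 uM) titrated against 4 nM rice enzyme and 400 uM 4-MU-alpha-glucoside for 20 min at room temperature; NaOH/glycine stop, read ex 365/em 440 nm, Hill-fitted AC50.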
row,Structure (SMILES),outcome
1,NC[C@H](O)c1ccc(O)c(O)c1,inactive
2,O=c1[nH]cnc2[nH]ncc12,inactive
3,CCOC(=O)C1=C[C@@]2(CC)CCCN3CCc4c(n1c1ccccc41)[C@H]32,inactive
4,CNC[C@H](O)c1cccc(O)c1,inactive
5,NC(N)=NC(=O)c1nc(Cl)c(N)nc1N,inactive
6,CCCC(CCC)C(=O)O,inactive
7,Cc1cnc(NC(=O)C2=C(O)c3ccccc3S(=O)(=O)N2C)s1,inactive
8,C[C@]12CCC(=O)C=C1CC[C@@H]1[C@@H]2[C@@H](O)C[C@@]2(C)[C@H]1CC[C@]2(O)C(=O)CO,inactive
9,O=NN(CCCl)C(=O)NCCCl,inactive
10,O=c1n(CCCN2CCN(c3cccc(Cl)c3)CC2)nc2ccccn12,inactive
11,Nc1nc2c(ncn2COCCO)c(=O)[nH]1,inactive
12,O=C1CCc2cc(OCCCCc3nnnn3C3CCCCC3)ccc2N1,inactive
13,CC(=O)Oc1ccccc1C(=O)O,inactive
14,NCCc1ccc(O)c(O)c1,inactive
15,C1COC(NC(C2CC2)C2CC2)=N1,inactive
16,OC(CN1CCC(Cc2ccc(F)cc2)CC1)c1ccc(Cl)cc1 (centres undefined),inactive
17,Cc1cn[nH]c1,inactive
18,CCCCNc1cc(C(=O)O)cc(S(N)(=O)=O)c1Oc1ccccc1,inactive
19,CC(C)(Sc1ccc(CCN(CCCCC2CCCCC2)C(=O)NC2CCCCC2)cc1)C(=O)O,inactive
20,NC(=O)c1cnccn1,inactive
21,N=c1nc(N2CCCCC2)cc(N)n1O,inactive
22,N[C@@H]1CONC1=O,inactive
23,CC(C)NCC(O)COc1ccc(COCCOC(C)C)cc1 (centres undefined),inactive
24,Cc1[nH]c(=O)c(C#N)cc1-c1ccc2nccn2c1,inactive
25,CCOC(=O)N1CCC(=C2c3ccc(Cl)cc3CCc3cccnc32)CC1,inactive

# Tested on: not listed separately
# Assay: qHTS Assay for Lipid Storage Modulators (AID 1519; calls by dose curve; for activity change, negative = inhibition: % is set by controls: 0 for no effect and ±100 for the full control effect)
# Conditions: Drosophila S3 cells, BODIPY lipid droplet/cell ratio, laser cytometry; at 25.7 µM (top of the series); cells loaded with oleic acid
# Outline: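 Cells seeded at 5,000 per well were treated with compounds over a concentration series and loaded with oleic acid (400 uM, as added). Lipid droplet fluorescence (488 nm excitation, 500-530 nm channel) was read by laser-scanning cytometry and normalized to 20 uM Triacsin C.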
row,Structure (SMILES),"activity change, negative = inhibition"
1,CCOC(=O)C1=C[C@@]2(CC)CCCN3CCc4c(n1c1ccccc41)[C@H]32,-1.77% (inactive)
2,C1COC(NC(C2CC2)C2CC2)=N1,-4.99% (inactive)
3,CCCCNc1cc(C(=O)O)cc(S(N)(=O)=O)c1Oc1ccccc1,0.496% (inactive)
4,N=c1nc(N2CCCCC2)cc(N)n1O,0.0649% (inactive)
5,N[C@@H]1CONC1=O,-1.13% (inactive) and 2.32% (inactive)

# Same assay, conditions: Drosophila S3 cells, BODIPY lipid droplet/cell ratio, laser cytometry; at 57.5 µM (top of the series); cells loaded with oleic acid
row,Structure (SMILES),"activity change, negative = inhibition"
1,NC[C@H](O)c1ccc(O)c(O)c1,0.534% (inactive)
2,O=c1[nH]cnc2[nH]ncc12,3.88% (inactive) and -0.195% (inactive)
3,CNC[C@H](O)c1cccc(O)c1,0.239% (inactive)
4,CCCC(CCC)C(=O)O,7.45% (inactive)
5,O=NN(CCCl)C(=O)NCCCl,-2.32% (inactive)
6,O=c1n(CCCN2CCN(c3cccc(Cl)c3)CC2)nc2ccccn12,10.8% (inactive) and -2.4% (inactive)
7,O=C1CCc2cc(OCCCCc3nnnn3C3CCCCC3)ccc2N1,-9.74% (inactive)
8,CC(=O)Oc1ccccc1C(=O)O,4.32% (inactive)
9,NCCc1ccc(O)c(O)c1,6.86% (inactive) and 6.19% (inactive) and 1.49% (inactive)
10,CCCCNc1cc(C(=O)O)cc(S(N)(=O)=O)c1Oc1ccccc1,9.35% (inactive) and 0.368% (inactive)
11,CC(C)(Sc1ccc(CCN(CCCCC2CCCCC2)C(=O)NC2CCCCC2)cc1)C(=O)O,-0.767% (inactive)
12,NC(=O)c1cnccn1,8.38% (inactive)
13,N=c1nc(N2CCCCC2)cc(N)n1O,3.81% (inactive) and 8.57% (inactive)
14,N[C@@H]1CONC1=O,0.855% (inactive)
15,Cc1[nH]c(=O)c(C#N)cc1-c1ccc2nccn2c1,-1.62% (inactive)
16,CCOC(=O)N1CCC(=C2c3ccc(Cl)cc3CCc3cccnc32)CC1,3.85% (inactive)

# Same assay, conditions: Drosophila S3 cells, BODIPY lipid droplet/cell ratio, laser cytometry; measured here: cell count channel max response; cells loaded with oleic acid
row,Structure (SMILES),max response
1,NC[C@H](O)c1ccc(O)c(O)c1,-22.5%
2,O=c1[nH]cnc2[nH]ncc12,3.2% and 58%
3,CCOC(=O)C1=C[C@@]2(CC)CCCN3CCc4c(n1c1ccccc41)[C@H]32,-14.2%
4,CNC[C@H](O)c1cccc(O)c1,20.5%
5,CCCC(CCC)C(=O)O,23.9%
6,O=NN(CCCl)C(=O)NCCCl,-3.08%
7,O=c1n(CCCN2CCN(c3cccc(Cl)c3)CC2)nc2ccccn12,20.6% and -14.9%
8,O=C1CCc2cc(OCCCCc3nnnn3C3CCCCC3)ccc2N1,-20.7%
9,CC(=O)Oc1ccccc1C(=O)O,19.3%
10,NCCc1ccc(O)c(O)c1,7.38% and 3.94% and -27.9%
11,C1COC(NC(C2CC2)C2CC2)=N1,3.69%
12,CCCCNc1cc(C(=O)O)cc(S(N)(=O)=O)c1Oc1ccccc1,0.765% and 10.7% and -18.8%
13,CC(C)(Sc1ccc(CCN(CCCCC2CCCCC2)C(=O)NC2CCCCC2)cc1)C(=O)O,16.5%
14,NC(=O)c1cnccn1,10.7%
15,N=c1nc(N2CCCCC2)cc(N)n1O,-1.22% and 19% and 16.9%
16,N[C@@H]1CONC1=O,-10.2% and -6.54% and 0.81%
17,Cc1[nH]c(=O)c(C#N)cc1-c1ccc2nccn2c1,25.3%
18,CCOC(=O)N1CCC(=C2c3ccc(Cl)cc3CCc3cccnc32)CC1,1.57%
